Laboratory results as given in PubChem BioAssay (NCATS).
Records with an inconclusive call do not appear. Calls of active or inactive are those of the source. Calls follow the shape of the dose curve; as a rule, active = well fitted cell-killing curve with a large enough effect; inconclusive = small, poorly fitted or top-dose-only effect, or effect the other way; inactive = no such curve, though single readings can be large or run the other way.

Assay: Quantitative High-Throughput drug screen in 47 multiple myeloma cell lines against the NCATS MIPE library collection: OPM1_PLB cell viability assay (AID 1918989); also: nearly all actives have a fitted effect of over 40% in size;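 as to viability (% of control): 100% = DMSO-only wells and 0% = media-only wells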
Conditions: CellTiter-Glo, 48 h; series mostly up to 45.8 µM
Procedure, shortened: (§1)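 Readout: median RLU from CellTiter-Glo after 5 min at room temperature. Preceding step was 48 h drug treatment of 500 cells/well at 37 °C, 5% CO2, with DMSO-only and media-only control wells.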
Potency is read from the fitted curve at half-maximal effect.

| SMILES | Potency | viability (% of control) |
| --- | --- | --- |
| Cc1cc(O)c2c(c1)C(=O)c1cccc(O)c1C2=O | inactive |  |
| CCC(C(=O)O)C1CCC(C)C(C(C)C(O)C(C)C(=O)C(CC)C2OC3(C=CC(O)[C@@]4(CC[C@](C)(C5CC[C@@](O)(CC)C(C)O5)O4)O3)C(C)CC2C)O1 (some centres not stated) | 1.32 µM (active) |  |
| CC(C)(C)[C@H](NC(=O)c1ccc(N)c(Cl)c1)C(=O)N1CCC[C@@H]1C(=O)N[C@H](C#N)CC(=O)O |  | 141% [at 3.51 µM] (inactive) |
| Cn1cnc(=N)c2[nH]cnc21 | 0.0662 µM (active) |  |
| COc1ccc2c(c1OC)C(=O)OC2[C@H]1c2c(cc3c(c2OC)OCO3)CCN1C (some centres not stated) | 0.469 µM (active) |  |
| C[C@@H]1CC[C@@]2(OC1)OC1CC3C4CC=C5CC(O)CCC5(C)C4CCC3(C)C1[C@@H]2C (some centres not stated) | inactive |  |
| C=C(C)[C@@H]1CC[C@]2(C(=O)O)CC[C@]3(C)[C@H](CC[C@@H]4[C@@]5(C)CC[C@H](O)C(C)(C)[C@@H]5CC[C@]43C)[C@@H]12 | inactive |  |
| CC(=O)OCC(=O)[C@@]1(O)CC[C@H]2[C@@H]3CCC4=CC(=O)CC[C@]4(C)[C@@H]3C(=O)C[C@@]21C | inactive |  |
| C[C@H](CCC(=O)O)[C@H]1CC[C@H]2[C@@H]3[C@H](O)C[C@@H]4C[C@H](O)CC[C@]4(C)[C@@H]3CC[C@]12C | inactive |  |
| c1cc(CN2CCCNCCNCCCNCC2)ccc1CN1CCCNCCNCCCNCC1 | inactive |  |
| C=CC(=O)N1CCc2ccc(-n3c(=O)ccc4cnc5ccc(-c6cnn(C)c6)cc5c43)cc21 | 0.833 µM (active) |  |
| Oc1cc(-c2nc(-c3ccccc3)[nH]c2-c2ccncc2)ccc1Cl | 14.8 µM (active) |  |
| O=c1[nH]c(=O)n([C@H]2C[C@@H](O)[C@@H](CO)O2)cc1C=CBr | 0.105 µM (active) |  |
| COC[C@H](NC(=O)c1cnc(C)s1)C(=O)N[C@@H](COC)C(=O)N[C@@H](Cc1ccccc1)C(=O)[C@@]1(C)CO1 | 0.118 µM (active) |  |
| CCNC(=O)Nc1ccc(-c2nc3c(c(N4CCOC[C@H]4C)n2)CCN(C2COC2)C3)cc1 | 1.18 µM (active) |  |
| COC(=O)[C@H](CCCN=C(N)N)NS(=O)(=O)c1ccc(C)cc1 | inactive |  |
| COc1cc([C@@H]2c3cc4c(cc3[C@@H](O[C@@H]3O[C@@H]5CO[C@@H](c6cccs6)O[C@@H]5[C@H](O)[C@@H]3O)[C@H]3COC(=O)[C@H]23)OCO4)cc(OC)c1O | 1.18 µM (active) |  |
| CCOC(=O)[C@H](CCc1ccccc1)N[C@@H](C)C(=O)N1[C@@H](C(=O)O)C[C@H]2CCC[C@@H]21 | 5.26 µM (active) |  |
| O=C(CCCCCCC(=O)Nc1cccnc1)NO | 4.18 µM (active) |  |
| COc1cc([C@@H]2c3cc4c(cc3[C@H](O)[C@H]3COC(=O)[C@@H]23)OCO4)cc(OC)c1OC | 0.187 µM (active) |  |
| NC(=O)N1CCC(CC(=O)N2CCC([C@H]3c4ncc(Br)cc4CCc4cc(Cl)cc(Br)c43)CC2)CC1 | 23.5 µM (active) |  |
| CC(C)NC[C@@H](C(=O)N1CCN(c2ncnc3c2[C@H](C)C[C@H]3O)CC1)c1ccc(Cl)cc1 | 0.372 µM (active) |  |
| C[C@H](NCc1ccc(OCc2cccc(F)c2)cc1)C(N)=O | 2.64 µM (active) |  |
| O=C(c1ccc(F)cc1)N1CCC[C@H](c2nc(-c3ccc(F)cc3)no2)C1 | inactive |  |
| COc1cccc2c1C(=O)c1c(O)c3c(c(O)c1C2=O)C[C@@](O)(C(=O)CO)C[C@@H]3O[C@H]1C[C@H](N)[C@H](OC2CCCCO2)[C@H](C)O1 (some centres not stated) | 16.6 µM (active) |  |

Assay: Quantitative High-Throughput drug screen in 47 multiple myeloma cell lines against the NCATS MIPE library collection: SKMM1_PLB cell viability assay (AID 1919863); also: nearly all actives have a fitted effect of over 35% in size
Conditions: SKMM1 myeloma viability, CellTiter-Glo ATP, 48 h; viability: stronger effect = lower value
Procedure, shortened: as §1

| SMILES | Potency | viability |
| --- | --- | --- |
| CCC(C(=O)O)C1CCC(C)C(C(C)C(O)C(C)C(=O)C(CC)C2OC3(C=CC(O)[C@@]4(CC[C@](C)(C5CC[C@@](O)(CC)C(C)O5)O4)O3)C(C)CC2C)O1 (some centres not stated) | 2.64 µM (active) |  |
| CC(C)(C)[C@H](NC(=O)c1ccc(N)c(Cl)c1)C(=O)N1CCC[C@@H]1C(=O)N[C@H](C#N)CC(=O)O |  | 125% (inactive) |
| Cn1cnc(=N)c2[nH]cnc21 | 0.209 µM (active) |  |
| C[C@@H]1CC[C@@]2(OC1)OC1CC3C4CC=C5CC(O)CCC5(C)C4CCC3(C)C1[C@@H]2C (some centres not stated) |  | 155% (inactive) |
| COc1ccc(S(=O)(=O)Nc2cccnc2Nc2ccc(O)cc2)cc1 | 0.0372 µM (active) |  |
| C=C(C)[C@@H]1CC[C@]2(C(=O)O)CC[C@]3(C)[C@H](CC[C@@H]4[C@@]5(C)CC[C@H](O)C(C)(C)[C@@H]5CC[C@]43C)[C@@H]12 | 0.935 µM (active) |  |
| CC(=O)OCC(=O)[C@@]1(O)CC[C@H]2[C@@H]3CCC4=CC(=O)CC[C@]4(C)[C@@H]3C(=O)C[C@@]21C |  | 120% (inactive) |
| CC(=O)SCC(Cc1ccccc1)C(=O)NCC(=O)OCc1ccccc1 (configuration not stated) | 10.5 µM (active) |  |
| C[C@H](CCC(=O)O)[C@H]1CC[C@H]2[C@@H]3[C@H](O)C[C@@H]4C[C@H](O)CC[C@]4(C)[C@@H]3CC[C@]12C |  | 131% (inactive) |
| c1cc(CN2CCCNCCNCCCNCC2)ccc1CN1CCCNCCNCCCNCC1 |  | 136% (inactive) |
| C=CC(=O)N1CCc2ccc(-n3c(=O)ccc4cnc5ccc(-c6cnn(C)c6)cc5c43)cc21 | 1.32 µM (active) |  |
| N#CNC(=NCCCCCCOc1ccc(Cl)cc1)Nc1ccncc1 | 0.0166 µM (active) |  |
| COC[C@H](NC(=O)c1cnc(C)s1)C(=O)N[C@@H](COC)C(=O)N[C@@H](Cc1ccccc1)C(=O)[C@@]1(C)CO1 | 0.372 µM (active) |  |
| CN(C)CCN1C(=O)c2cccc3cc(N)cc(c23)C1=O | 18.7 µM (active) |  |
| CCNC(=O)Nc1ccc(-c2nc3c(c(N4CCOC[C@H]4C)n2)CCN(C2COC2)C3)cc1 | 0.935 µM (active) |  |
| COC(=O)[C@H](CCCN=C(N)N)NS(=O)(=O)c1ccc(C)cc1 |  | 122% (inactive) |
| COc1cc([C@@H]2c3cc4c(cc3[C@@H](O[C@@H]3O[C@@H]5CO[C@@H](c6cccs6)O[C@@H]5[C@H](O)[C@@H]3O)[C@H]3COC(=O)[C@H]23)OCO4)cc(OC)c1O | 5.26 µM (active) |  |
| O=c1ccn([C@@H]2O[C@H](CO)[C@H](O)[C@@H]2F)c(=O)[nH]1 |  | 118% (inactive) |
| NC(=O)N1CCC(CC(=O)N2CCC([C@H]3c4ncc(Br)cc4CCc4cc(Cl)cc(Br)c43)CC2)CC1 | 18.7 µM (active) |  |
| CC(C)NC[C@@H](C(=O)N1CCN(c2ncnc3c2[C@H](C)C[C@H]3O)CC1)c1ccc(Cl)cc1 | 10.5 µM (active) |  |
| C[C@H](NCc1ccc(OCc2cccc(F)c2)cc1)C(N)=O | 18.7 µM (active) |  |
| COc1cccc2c1C(=O)c1c(O)c3c(c(O)c1C2=O)C[C@@](O)(C(=O)CO)C[C@@H]3O[C@H]1C[C@H](N)[C@H](OC2CCCCO2)[C@H](C)O1 (some centres not stated) | 2.64 µM (active) |  |
